Hits are enriched below; roughly 2.3% of the tested compounds scored in any of these assays.
CHO-K1 Ca antag = nonselective inhibitor or artifact in parental CHO-K1 cells; ATP-induced calcium, Fluo-8 fluorescence; hit rate 0.6% among 360,000; inhibition, % at 3 µM; AID 602250;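 active = inhibition above a per-plate cutoff, the plate's mean sample inhibition plus 3 SD, cut at about 24% in these data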;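 note: 0% = DMSO plus EC80 ATP and 100% = DMSO alone without ATP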
M1 ag parental = nonselective activator or artifact in parental CHO-K1 cells; activation, % at 3 µM; hit rate 0.48% among 360,000; Fluo-8 calcium fluorescence; scaled to maximal ATP response, vehicle zero; in the data active = activation above about 15%;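 note: untransfected CHO-K1 host cells lacking M1 receptor as counterscreen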
CHRM1 antagonist = blocks human M1 muscarinic receptor. P11229. CHO-K1 hM1, Fluo-8 calcium fluorescence, ACh EC80 antagonist. inhibition, % at 3 µM. hit rate 1.3% among 360,000;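 active = percent inhibition above its own plate's cutoff, namely the mean of that plate's compound wells plus 3 SD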;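 note: peak over basal fluorescence ratio during 140 s after agonist addition; 0% = ACh EC80 plus DMSO and 100% = DMSO alone without agonist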
Target sequence (P11229 whole entry, looked up): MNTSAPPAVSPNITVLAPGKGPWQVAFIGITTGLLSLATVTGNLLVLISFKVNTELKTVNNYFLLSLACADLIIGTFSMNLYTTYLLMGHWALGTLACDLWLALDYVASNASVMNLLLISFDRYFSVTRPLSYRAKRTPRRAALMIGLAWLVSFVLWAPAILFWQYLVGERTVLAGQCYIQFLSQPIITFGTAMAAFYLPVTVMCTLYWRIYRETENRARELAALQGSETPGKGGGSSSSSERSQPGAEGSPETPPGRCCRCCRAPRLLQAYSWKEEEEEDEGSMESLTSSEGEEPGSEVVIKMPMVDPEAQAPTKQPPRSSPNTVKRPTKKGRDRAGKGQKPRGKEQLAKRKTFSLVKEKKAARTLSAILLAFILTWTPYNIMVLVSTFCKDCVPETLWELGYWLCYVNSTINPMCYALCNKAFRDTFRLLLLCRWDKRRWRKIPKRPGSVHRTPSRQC
CHRM1 agonist = activates human CHRM1 receptor; P11229; hit rate 0.33% among 360,000; activation, % at 3 µM; CHO-K1 hM1, Fluo-8 calcium fluorescence, agonist mode; 0% DMSO, 100% acetylcholine EC100;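 active = activation above the run's mean compound activation plus 3 SD, cut at about 16% in these data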;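 note: peak over basal fluorescence ratio within a 140 s kinetic read after compound addition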
M1 PAM parental = nonselective activator or artifact in parental CHO-K1 calcium assay; hit rate 0.02% among 360,000; activation, % at 3 µM; ATP EC20, Fluo-8 calcium fluorescence; 0% at ATP EC20, 100% at ATP max; AID 602247;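 active = activation above the run cutoff, the mean activation of all test compounds plus 3 SD, cut at about 40% in these data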;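 note: peak over basal fluorescence ratio in a 140 s read after ATP addition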
CHRM1 PAM = positive allosteric modulators of human M1 muscarinic receptor; P11229; CHO-K1 hM1, Fluo-8 calcium fluorescence, ACh EC20; 0% = ACh EC20, 100% = maximal ACh; activation, % at 3 µM; hit rate 0.088% among 360,000; in the data active = activation above about 19%, passing the limit was not always enough
* marks the source's active call; other numbers are inactive results; . = not tested or not shown.

SMILES	CHO-K1 Ca antag	M1 ag parental	CHRM1 antagonist	CHRM1 agonist	M1 PAM parental	CHRM1 PAM
Cn1c(=O)c2c(nc(CN3CCN(CCO)CC3)n2Cc2ccccc2Cl)n(C)c1=O	-3	0	4	-7	-3	0
CN(C)c1ccc(-c2nnc(-c3ccccc3F)o2)cc1	10	19*	-10	0	3	5
CN(Cc1ccon1)C(=O)C1CCC(=O)N(Cc2ccc(Cl)cc2)C1 (centres undefined)	-11	1	-14	-2	15	14
CCCn1c(=O)c(C(=O)NCc2ccccc2Cl)c(O)c2ccccc21	1	1	3	1	4	1
COc1cc2c(cc1NC(=O)CN1CCN(S(=O)(=O)c3ccc(C)cc3)CC1)oc1ccccc12	12	0	-31	15	-6	23*
O=C(Nc1cccc(F)c1)c1ccccc1	36*	-1	-9	-3	0	5
COCCCNc1ccn2nc(-c3ccc(Cl)cc3)cc2n1	24*	2	-11	-1	-4	6
COc1ccc(CCN(C(=O)c2snc(C(N)=O)c2N)C(C)C(=O)NC2CCCCC2)cc1OC (centres undefined)	-5	2	-11	-4	-16	1
O=C(OC(c1ccccc1)c1nccc2ccccc12)c1cc([N+](=O)[O-])cc([N+](=O)[O-])c1 (centres undefined)	4	12	35*	-8	17	-18
O=[N+]([O-])c1ccc(Sc2ccccn2)nc1	-8	0	9	-3	9	-2
Cn1c(N2CCN(C(c3ccccc3)c3ccccc3)CC2)nc2ccccc21	25*	1	32*	-7	-18	-20
CCOC(=O)/C=C/C(=O)Nc1ccc(S(=O)(=O)Nc2nccs2)cc1	2	0	-7	-3	-19	8
CN(C)C(CNC(=O)CN1C(=O)NC2(CCCC2)C1=O)c1ccccc1 (centres undefined)	-4	1	48*	-8	9	-22
CCOc1ccc(S(=O)(=O)NCCC(=O)N(C)Cc2cccs2)cc1	-4	1	-10	-5	10	8
COc1cc2c3c(c1)c(N=NC(N)=S)c(O)n3C(C)(C)C=C2C	-9	0	33*	-3	-19	17
Cc1cccc(Nc2nc(N)nc(N)c2N=O)c1	-1	29*	-8	24*	1	7
CCN(CC)CCn1c2ccccc2c2nc3ccccc3nc21	-6	2	-1	-8	7	-5
CC(C)OC(=O)CSc1nnc(CNc2ccc(Cl)cc2)n1Cc1ccccc1	36*	4	20	1	-8	-12
CCCCC(CC)C1OCC(C[N+]2(C)CCOCC2)O1 (centres undefined)	-9	0	43*	-10	14	-21
CCOc1ccc2oc(C(=O)NCC3CCCO3)c(C)c2c1 (centres undefined)	3	0	25*	-2	-20	0
Cc1ccc(NC(=O)Nc2ccc3c(c2)OCO3)c(OC(F)F)c1	2	2	-11	-1	3	4
COc1cc(NC(=O)c2ccno2)cc(C(=O)Nc2cccc(C(F)(F)F)c2)c1	12	17*	31*	9	-14	-21
Cc1ccccc1OCC(=O)N/N=C1\SCC(=O)N1Cc1ccccc1	-9	0	-10	-6	18	6
Cc1cn(CC(=O)NCc2ccccc2)c(=O)[nH]c1=O	-22	1	-7	0	17	2
O=C1NC[C@H](CCCCN2C[C@H](Cc3ccccc3)N(CC3CCCCC3)C(=O)C2=O)N(CCC2CCCCC2)C1=O	-18	1	.	.	16	.
SMILES	CHO-K1 Ca antag	M1 ag parental	CHRM1 antagonist	CHRM1 agonist	M1 PAM parental	CHRM1 PAM
Cc1cccc(S(=O)(=O)NC(=O)C2(C)CCN2C(=O)c2ccc(C3CCCCC3)cc2)c1 (centres undefined)	4	0	-10	0	2	10
Cc1ccc(C)c(S(=O)(=O)Nc2ccc(C(=O)N3CCC3)cc2)c1	-2	1	-5	-2	-11	5
C[C@H](NC(=O)c1nc[nH]c1C(=O)N1CCN(c2ccccc2)CC1)c1ccccc1	-9	1	9	-2	11	-3
Cc1nn(CC(=O)NCc2ccc(C(=O)O)cc2)c(C)c1[N+](=O)[O-]	24*	2	-3	-1	-15	-8
O=[N+]([O-])c1cccc(OCCN2CCC(Cc3ccccc3)CC2)c1	-8	3	91*	-7	24	-26
N#CC1(NC(=O)Cn2cc(C(F)(F)F)cc(Cl)c2=O)CCCCC1	7	0	-14	5	10	17
CC(=O)Nc1cccc(NC(=O)CSc2ncc(-c3ccc(Cl)cc3)n2Cc2ccco2)c1	12	8	26*	6	1	-19
CC[C@]12c3[nH]c4cc(-c5ccco5)ccc4c3CCN1C(=O)[C@@H](CC(=O)NCCCN(C)C)C[C@@H]2C(=O)N1CCN(C(=O)C2CC2)CC1	3	0	21*	-10	2	-14
COc1ccc2c(c1)OC[C@H]1[C@H]2N2C(=O)c3cc(OC)ccc3NC(=O)[C@@]2(C)[C@H]1c1ccccc1	-9	0	27*	-7	6	-21
CCc1ccc(-c2n[nH]nc2C2=CC(=O)C[C@H](c3ccc(F)cc3)C2)cc1	-6	1	-3	-1	13	-3
O=C(C1COc2ccccc2O1)N1CCCCC1 (centres undefined)	24*	-1	29	-2	-20	-12
CCN1CCN(Cc2ccc(NC(=O)CC3Oc4ccc(C)cc4NC3=O)cc2)CC1 (centres undefined)	6	0	40*	-14	1	-33
CCN1CCN(c2ccc(NC(=O)c3ccc(Cl)c(S(=O)(=O)N4CCCC4)c3)cc2)CC1	9	3	99*	-7	-19	-26
CCN(CC)CC(=O)NCC1(c2ccccc2)CCCC1	7	0	66*	-8	-6	-27
CCOC(=O)C1=C(C)N(c2ccc(OCC)cc2)C(=O)/C1=C\c1ccco1	-15	0	-16	-8	22	14
CCC(CC)CN1CCC(CN2C(=S)NC[C@@H]2[C@@H](C)CC)CC1	-15	1	-5	-11	9	-5
COCCN1C(=O)/C(=C/c2ccc(N3CCCC3)cc2C)SC1=S	21	11	31*	7	11	-9
CC(=O)c1ccc(NC(=S)NC(NC(=O)c2ccco2)C(Cl)(Cl)Cl)cc1 (centres undefined)	-14	5	-6	17*	8	10
Cc1cccc[n+]1CC(=O)c1ccc(Cl)cc1	6	0	-25	-10	-11	11
COc1ccc(NC(=O)COC(=O)c2ccc(S(=O)(=O)N3CCCCC3)cc2)c(OC)c1	-6	0	-12	-2	12	7
CON(C)S(=O)(=O)c1cccc(C(=O)N(CC(=O)Nc2ccccc2C(F)(F)F)Cc2ccco2)c1	-20	3	-10	-2	11	8
Cc1ccc(OCC(=O)Nc2ccncc2)cc1C	-15	10	6	3	15	-4

Screening data from PubChem.
